Measurements taken from PubChem BioAssay AID1159580 (chemical genetic matrix, 2015).
In all, about 5,500 compounds went through this assay and about 2,000 (36%) were called active. About 18% were inconclusive and are not listed. Cut-off read from the data, not from the text of the source: active = normalized growth mostly below about 0.91 (no sharp cut-off); inconclusive = no clear call, values can overlap the other calls; inactive = mostly above about 0.92. Some of the results follow.

Assay: chemical genetic growth profiling, strain panel (AID 1159580);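 note: tested at 20 µM; growth read once vehicle control cultures reached saturation at 30 °C; 1 = growth at the plate median or of vehicle wells; lower values mean less growth of the strain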
Conditions: S. cerevisiae deletion strains, growth OD
[1] = locus YAL040C, strain CLN3, hits give low values
[2] = locus YCL061C, strain MRC1 (second series), hits give low values
[3] = locus YER002W, strain NOP16, hits give low values
[4] = locus YMR263W, strain SAP30, hits give low values
[5] = locus YNL128W, strain TEP1, hits give low values
[6] = locus YNL175C, strain NOP13, hits give low values
[7] = locus YNL197C, strain WHI3, hits give low values
[8] = locus YNL224C, strain SQS1, hits give low values
[9] = locus YOR083W, strain WHI5 (second series), hits give low values

Measured: normalized growth

N=C(N)SCCc1cnc[nH]1
inactive: [1] 0.985 | [2] 0.988 | locus YDR363W, strain ESC2, hits give low values 1.01 | [3] 1.02 | locus YJR075W, strain HOC1, hits give low values 0.998 | [4] 0.979 | [5] 0.995 | locus YNL153C, strain GIM3, hits give low values 0.972 | [6] 0.992 | [7] 0.98 | [8] 0.991 | locus YNL322C, strain KRE1, hits give low values 0.979 | [9] 0.988 | locus YPL055C, strain LGE1, hits give low values 1

NCCC(=O)NCCc1cnc[nH]1
inactive: locus YAL013W, strain DEP1, hits give low values 1 | [1] 0.98 | [2] 0.997 | [3] 0.993 | locus YGR078C, strain PAC10, hits give low values 1.01 | [4] 1 | [5] 1.01 | [6] 0.966 | [7] 0.984 | [8] 0.998 | [9] 1 | locus YPL241C, strain CIN2, hits give low values 1.01
